The assay is described as follows: qHTS drug screen for cell cycle checkpoint inhibitors in PARPi-resistant BRCA-mutant ovarian cancer cell lines. (AID 1963452). The conditions noted are these: PEO1/OlaR viability, CellTiter-Glo luminescence, 96 h, stronger effect = lower value. An excerpt:
Women's Malignancies Branch, Center for Cancer Research (CCR),
National Cancer Institute (NCI), National Institutes of Health (NIH), Bethesda, MD
Poly (ADP-ribose) polymerase inhibitors (PARPis) have changed the treatment paradigm in breast cancer gene (BRCA) - mutant high-grade serous ovarian carcinoma (HGSC). However, most patients eventually develop resistance to PARPis, highlighting an unmet need for improved therapeutic strategies. Using high-throughput drug screens, we identified ataxia telangiectasia and rad3-related protein/checkpoint kinase 1 (CHK1) pathway inhibitors as cytotoxic and further validated the activity of the CHK1 inhibitor (CHK1i) prexasertib in PARPi-sensitive and -resistant BRCA-mutant HGSC cells and xenograft mouse models. CHK1i monotherapy induced DNA damage, apoptosis, and tumor size reduction. We then conducted a phase 2 study (NCT02203513) of prexasertib in patients with BRCA-mutant HGSC. The treatment was well tolerated but yielded an objective response rate of 6% (1 of 17; one partial response) in patients with previous PARPi treatment. […] BRCA reversion mutation in previously PARPi-treated BRCA-mutant patients was not associated with resistance to CHK1i.
Among others, 1082 oncology drugs, both approved and investigational, were prioritized based on their status in clinical trial development. […] Drugs with average Z-AUC values less than -1.0 in all three cell lines were classified as "hits" resulting in 151 oncology drug hits. The screen also confirmed cross-resistance between olaparib and other PARPis (rucaparib, niraparib, and talazoparib) in PARPi-resistant PEO1/OlaR and PEO4.
[1] G. L. Lin, K. M. Wilson, M. Ceribelli, B. Z. Stanton, P. J. Woo, S. Kreimer, E. Y. Qin, X. Zhang, J. Lennon, S. Nagaraja, P. J. Morris, M. Quezada, S. M. Gillespie, D. Y. Duveau, A. M. Michalowski, P. Shinn, R. Guha, M. Ferrer, C. Klumpp-Thomas, S. Michael, C. McKnight, P. Minhas, Z. Itkin, E. H. Raabe, L. Chen, R. Ghanem, A. C. Geraghty, L. Ni, K. I. Andreasson, N. A. Vitanza, K. E.Warren, C. J. Thomas, M. Monje, Therapeutic strategies for diffuse midline glioma from high-throughput combination drug screening. Sci. Transl. Med. 11, (2019).
[2] T. M. Yamamoto, A. McMellen, Z. L. Watson, J. Aguilera, R. Ferguson, E. Nurmemmedov, T. Thakar, G. L. Moldovan, H. Kim, D. M. Cittelly, A. M. Joglar, E. P. Brennecke, H. Wilson, K. Behbakht, M. J. Sikora, B. G. Bitler, Activation of Wnt signaling promotes olaparib resistant ovarian cancer. Mol. Carcinog. 58, 1770 - 1782 (2019).
PROTOCOL TABLE (as described by Inglese J, Shamu CE and Guy RK. 2007)
SEQUENCE No. (e.g., 1, 2, 3, etc.); […] (e.g., Cells, Incubation, Reagent, etc.); VALUE; DESCRIPTION.
1; Compounds; 20nL; 1536-well white tissue culture-treated plates.
2; Cells; 5 uL; PEO1, PEO4, and PEO1/OlaR cells at 600 cells per well.
3; Incubation; 96 hr; 37C, 95% humidity, 5% CO2.
4; Reagent; 3 uL; CellTiter-Glo (Promega).
5; Incubation; 15 min; room temperature.
6; Detection; Luminescence, PHERAstar (BMG Labtech) plate reader.
NOTES (numbers refer to Sequence numbers above)
1. MIPE 5.0 compounds were acoustically dispensed by Echo Acoustic Liquid Handler (Beckman Coulter Life Sciences). Each compound was plated at an 11-point concentration range with 1:3 dilution. Bortezomib, a proteasome inhibitor (final concentration, 20 uM), was used as a positive.
2. PEO1, PEO4, and PEO1/OlaR were trypsinized and dispensed in 5 uLof growth medium using a Multidrop Combi dispenser at a density of 600 cells per well to allow compounds to be present during the exponential growth phase.
3. Plates were incubated for 96 hours at standard incubator conditions and covered by a stainless steel gasketed lid to prevent evaporation.
4. Three microliters of CellTiter-Glo (Promega) were added to each well.
5. Plates were incubated at room temperature for 15 min with a stainless-steel lid in place.
6. Luminescence readings were taken using PHERAstar (BMG Labtech). […]
(qHTS replaces the single test concentration by a dilution series.)

Setting [1] is: measured here: PEO1 parental Z-AUC.

The source made the active and inactive calls. The call rests on the fitted dose curve.

Take `CC(C)C(=O)Nc1ncc(-c2cc(C(F)F)nn2-c2c(Cl)cccc2Cl)s1`: the Z-AUC is -0.482 (inactive). Further, the Z-AUC under setting [1] was found to be 0.209. The Z-AUC (measured here: PEO4 Z-AUC) came to 0.42.

Consider `Oc1ccc(C2=Cc3ccc(O)cc3OC2)cc1`, for which the Z-AUC is -0.664 (inactive). For the same molecule, the Z-AUC under setting [1] is -0.782. For the same molecule, the Z-AUC (measured here: PEO4 Z-AUC) was -0.812.

With `Nc1ncnc2c1nc(Cl)n2[C@@H]1O[C@H](CO)[C@@H](O)[C@@H]1O`, the Z-AUC is 0.764 (inactive). Besides, the Z-AUC under setting [1] was -0.225. Further, the Z-AUC (measured here: PEO4 Z-AUC) was -0.377.

For the molecule `COc1cccc(-c2cc(=O)c3ccccc3o2)c1N`, the Z-AUC was -0.672 (inactive). The Z-AUC under setting [1] is -0.47. Further, under “measured here: PEO4 Z-AUC”, the Z-AUC was -0.869.

Consider `COc1ccc2cccc(CCNC(C)=O)c2c1`, for which the Z-AUC is -0.374 (inactive). The Z-AUC under setting [1] was -0.478. Moreover, the Z-AUC (measured here: PEO4 Z-AUC) was -0.326.

As to `CC#CCn1c(N2CCC[C@@H](N)C2)nc2c1c(=O)n(Cc1nc(C)c3ccccc3n1)c(=O)n2C`, the Z-AUC is -0.285 (inactive). Besides, the Z-AUC under setting [1] was determined as 0.131. Moreover, the Z-AUC (measured here: PEO4 Z-AUC) is -0.262.

Turning to `Cc1ccc(/C=N/NC(=O)c2ccccc2Oc2ccccc2)o1`, the Z-AUC is 0.785 (inactive). Besides, the Z-AUC under setting [1] worked out at 0.523. The Z-AUC (measured here: PEO4 Z-AUC) is 0.656.

On to `c1ccc2c(Cc3c[nH]c4ccccc34)c[nH]c2c1`, for which the Z-AUC was 0.829 (inactive). Under setting [1], the Z-AUC worked out at 0.126. Also, the Z-AUC (measured here: PEO4 Z-AUC) is -0.359.

With `CC1(C)Cc2c(sc(NC(=S)NC(=O)c3ccccc3)c2C(=O)O)CO1`, the Z-AUC was -0.088 (inactive). Moreover, the Z-AUC under setting [1] is -0.241. For the same molecule, where the note is “measured here: PEO4 Z-AUC”, the Z-AUC turned out to be 0.00999.

`O=C1C(Cl)=C(NCCN2CCOCC2)C(=O)c2ncccc21`: the Z-AUC was -1.13 (inactive). Besides, the Z-AUC under setting [1] was -1.16. For the same molecule, under “measured here: PEO4 Z-AUC”, the Z-AUC was -1.1.

Consider `CN(C[C@@H]1COCCO1)S(=O)(=O)Nc1ccc2ccc3ncc(-c4cnn(C)c4)cc3c(=O)c2c1`, for which the Z-AUC is -0.656 (inactive). Under setting [1], the Z-AUC is -0.332. Also, the Z-AUC (measured here: PEO4 Z-AUC) is -0.0714.

For `Nc1ncnc2ccccc12`, the Z-AUC was -0.0198 (inactive). Besides, the Z-AUC under setting [1] was found to be 0.844. Further, the Z-AUC (measured here: PEO4 Z-AUC) was 0.705.

Turning to `C[C@]12CCC3c4ccc(O)cc4CCC3C1CCC2=O` (some centres not stated), the Z-AUC is 1.36 (inactive). Moreover, under setting [1], the Z-AUC was determined as 0.945. Moreover, under “measured here: PEO4 Z-AUC”, the Z-AUC turned out to be 1.78.

In the case of `CC(C)=CC[C@@H](O)C1=CC(=O)c2c(O)ccc(O)c2C1=O`, the Z-AUC is -0.228 (inactive). Besides, under setting [1], the Z-AUC is -0.402. For the same molecule, the Z-AUC (measured here: PEO4 Z-AUC) is -0.229.
